Experimental findings from PubChem BioAssay (NCI) are described below.

Compounds without any hit were thinned out: in the full panel of roughly 83,000, 20% have a hit.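 Plates (96-well) were seeded with cells, treated with compound at one concentration, and incubated for 48 hours before percent growth was determined.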 A number with no mark means an inactive call. Active and inactive are the calls of the source. The calls were made as follows: active = growth percent below 10; inactive = the rest.

Among the test systems are SR leukemia; RPMI-8226 leukemia; OVCAR-8 ovarian; OVCAR-5 ovarian; OVCAR-4 ovarian; SK-OV-3 ovarian; IGROV1 ovarian; OVCAR-3 ovarian; HS 578T breast; NCI/ADR-RES ovarian; T-47D breast; BT-549 breast; MDA-MB-435 melanoma; SW-620 colon; MCF7 breast; HCT-116 colon; HCC-2998 colon; KM12 colon; MDA-MB-468 breast.
Holding throughout (test): NCI-60 one-dose screen, 48 h (100 = growth as untreated, 0 = no growth, -100 = all killed)
Common to all, as to conditions: 10 µM unless noted

`COc1ccc2c(c1)C(=N/N=C(\C)c1ccc(OC)c(S(N)(=O)=O)c1)C(=O)N2`: the growth is 83.2% in the experiment with SR leukemia; 83% with RPMI-8226 leukemia; 92.7% in the experiment with OVCAR-8 ovarian; 99.8% with OVCAR-5 ovarian; 96.6% in the experiment with OVCAR-4 ovarian; 97.6% with SK-OV-3 ovarian. Moreover, the growth was 107% in the experiment with IGROV1 ovarian; 106% in the experiment with OVCAR-3 ovarian; 70.3% in the experiment with HS 578T breast; 100% with NCI/ADR-RES ovarian; 87% in the experiment on T-47D breast; 59% in the experiment on BT-549 breast. For the same molecule, the growth with MDA-MB-435 melanoma was 96.1%; in the experiment on SW-620 colon it was 93.9%; with MCF7 breast it was 90.3%; with HCT-116 colon, 88.6%; in the experiment with HCC-2998 colon, 111%; in the experiment on KM12 colon, 97.5%. Further, in the experiment with MDA-MB-468 breast, the growth was 78.6%.

For `CC(C)CSc1nc(NCCc2c[nH]c3ccccc23)c(C#N)c(-c2ccc(F)cc2)n1`, the growth in the experiment with SR leukemia was 3.42% (active); in the experiment with RPMI-8226 leukemia, 31.5%; in the experiment on OVCAR-8 ovarian, 59.5%; with OVCAR-5 ovarian, 101%; with OVCAR-4 ovarian it was 72.8%; in the experiment with SK-OV-3 ovarian, 57.9%. Moreover, the growth is 78.3% with IGROV1 ovarian; 76.9% in the experiment on OVCAR-3 ovarian; 39.6% in the experiment with HS 578T breast; 39.9% with NCI/ADR-RES ovarian; 24.6% in the experiment with T-47D breast; 72.1% in the experiment with BT-549 breast. Moreover, the growth with MDA-MB-435 melanoma was 59.1%; in the experiment on SW-620 colon, 38%; in the experiment with MCF7 breast, 22.5%; in the experiment with HCT-116 colon, 11.3%; in the experiment on HCC-2998 colon it was 32.5%; with KM12 colon it was 24%. Also, the growth with MDA-MB-468 breast is 54.3%.

Turning to `Cc1sc(C(NC(=O)OCCn2c([N+](=O)[O-])cnc2C)C(F)(F)Cl)nc1-c1ccc(OC(F)(F)F)cc1` (configuration not stated), the growth in the experiment with SR leukemia was 5.16% (active); in the experiment with RPMI-8226 leukemia it was 2.36% (active); in the experiment with OVCAR-8 ovarian it was -65.9% (active); with OVCAR-5 ovarian, -96% (active); in the experiment on OVCAR-4 ovarian, -37.7% (active); with SK-OV-3 ovarian it was -84.8% (active). Moreover, the growth with IGROV1 ovarian is -80.6% (active); in the experiment on OVCAR-3 ovarian, -59.6% (active); with HS 578T breast it was -31.1% (active); in the experiment with NCI/ADR-RES ovarian it was -78.6% (active); in the experiment on T-47D breast, -66.1% (active); in the experiment with BT-549 breast it was -92.2% (active). Further, the growth with MDA-MB-435 melanoma is -43.7% (active); in the experiment with SW-620 colon, -67.1% (active); in the experiment with MCF7 breast, -85.1% (active); in the experiment on HCT-116 colon, -80.3% (active); in the experiment on HCC-2998 colon, -96.6% (active); in the experiment with KM12 colon it was -61.9% (active). Besides, the growth in the experiment with MDA-MB-468 breast was -93.4% (active).

`Cc1ccc([C@H]2C(C(=O)c3ccc(Cl)cc3)C3(N[C@@H]2c2ccccc2)C(=O)Nc2ccc(Br)cc23)cc1` (some centres not stated): the growth with SR leukemia is 2.24% (active); in the experiment on RPMI-8226 leukemia it was 40.7%; with OVCAR-8 ovarian, 66.4%; in the experiment with OVCAR-5 ovarian it was 73.2%; with OVCAR-4 ovarian, 56.3%; in the experiment on SK-OV-3 ovarian, 79.4%. For the same molecule, the growth with IGROV1 ovarian was 60.1%; in the experiment with OVCAR-3 ovarian, 64%; in the experiment on HS 578T breast, 83.2%; in the experiment on NCI/ADR-RES ovarian, 55.5%; in the experiment on T-47D breast it was 41.1%; in the experiment on BT-549 breast, 96.3%. Further, the growth in the experiment with MDA-MB-435 melanoma was 67.6%; in the experiment with SW-620 colon, 70.6%; in the experiment with MCF7 breast, 21.2%; in the experiment on HCT-116 colon, 30.7%; in the experiment on HCC-2998 colon, 25.7%; with KM12 colon it was 39%. In the experiment on MDA-MB-468 breast, the growth is 59.5%.

As for `Cc1nc(Nc2ccccn2)sc1C(=O)CC(SCC(=O)Nc1ccc(Cl)cc1)c1ccccc1F` (configuration not stated), the growth with SR leukemia is 12.6%; in the experiment on RPMI-8226 leukemia, 7.34% (active); with OVCAR-8 ovarian, -35.8% (active); with OVCAR-5 ovarian, -41.2% (active); with OVCAR-4 ovarian, 42.5%; with SK-OV-3 ovarian it was 8.74% (active). For the same molecule, the growth in the experiment on IGROV1 ovarian was 20.4%; in the experiment with OVCAR-3 ovarian, -13.5% (active); with HS 578T breast, 4.29% (active); in the experiment with NCI/ADR-RES ovarian, -18% (active); with T-47D breast, -7.28% (active); with BT-549 breast it was 24.2%. The growth is -60% (active) in the experiment on MDA-MB-435 melanoma; 2.15% (active) in the experiment with SW-620 colon; 13.2% with MCF7 breast; 4.66% (active) in the experiment with HCT-116 colon; 17.2% in the experiment on HCC-2998 colon; -19.1% (active) with KM12 colon. Further, the growth in the experiment on MDA-MB-468 breast was -22.1% (active).

With `Cc1cccc(-c2nc(Nc3cccc(S(N)(=O)=O)c3)c3ccccc3n2)c1`, the growth in the experiment on SR leukemia was 33%; in the experiment on RPMI-8226 leukemia it was 38.3%; in the experiment with OVCAR-8 ovarian, 2.28% (active); in the experiment with OVCAR-5 ovarian it was 77.2%; with OVCAR-4 ovarian it was 52.3%; with SK-OV-3 ovarian, 102%. Further, the growth with IGROV1 ovarian was 66.1%; with OVCAR-3 ovarian, 73.4%; in the experiment on HS 578T breast, 76.5%; with NCI/ADR-RES ovarian it was 22.8%; in the experiment with T-47D breast, 36.4%; in the experiment on BT-549 breast, 88.6%. Also, the growth in the experiment on MDA-MB-435 melanoma was 46.4%; in the experiment with SW-620 colon, 67.6%; in the experiment with MCF7 breast, 33.3%; in the experiment with HCT-116 colon, -5.73% (active); with HCC-2998 colon it was -1.53% (active); in the experiment on KM12 colon it was 11.6%. The growth in the experiment with MDA-MB-468 breast was 38.6%.

For the molecule `CCCCCCCS(=O)(=O)N1CCCC(C(=O)Nc2nc3ccc(NC(=O)c4ccc(F)c(OC)c4F)cc3s2)C1` (configuration not stated), the growth in the experiment with SR leukemia is 60.6%; in the experiment on RPMI-8226 leukemia it was 41.3%; in the experiment on OVCAR-8 ovarian, 6.24% (active); with OVCAR-5 ovarian it was 65.1%; in the experiment with OVCAR-4 ovarian it was 29.8%; in the experiment on SK-OV-3 ovarian, 57.4%. In addition, the growth in the experiment on IGROV1 ovarian was 60.3%; in the experiment with OVCAR-3 ovarian, 40.2%; in the experiment on HS 578T breast it was 25.2%; with NCI/ADR-RES ovarian, 46.8%; in the experiment with T-47D breast, 41.9%; in the experiment on BT-549 breast, 55.8%. Besides, the growth was 72.2% in the experiment on MDA-MB-435 melanoma; 64.6% in the experiment on SW-620 colon; 27.6% in the experiment on MCF7 breast; 25.1% in the experiment on HCT-116 colon; 58.2% in the experiment with HCC-2998 colon; 63.8% with KM12 colon. Besides, the growth in the experiment on MDA-MB-468 breast is -4.4% (active).

With `Cc1cc(=O)oc2cc(OCCCOc3ccc(/C=C/C(=O)Nc4ccccc4N)cc3)ccc12`, the growth with SR leukemia was 21.4%; in the experiment on RPMI-8226 leukemia it was 0.19% (active); in the experiment with OVCAR-8 ovarian, 44.2%; in the experiment on OVCAR-5 ovarian, 37.5%; with OVCAR-4 ovarian, 40.9%; in the experiment with SK-OV-3 ovarian, 7.97% (active). Moreover, the growth is 39.4% in the experiment with IGROV1 ovarian; 5.72% (active) in the experiment with OVCAR-3 ovarian; 48.3% with HS 578T breast; 21.3% in the experiment on NCI/ADR-RES ovarian; 9.28% (active) in the experiment on T-47D breast; -59.7% (active) with BT-549 breast. The growth with MDA-MB-435 melanoma was 38.3%; with SW-620 colon, 26.8%; in the experiment on MCF7 breast, 4.44% (active); in the experiment on HCT-116 colon, 17.2%; with HCC-2998 colon, 27.3%; with KM12 colon it was 12.6%. The growth with MDA-MB-468 breast was -48.1% (active).
